Assay [1] is described as follows: TOX21_p53_BLA_p2_viability: Viability Assessment in the Tox21 HCT-116 p53 Agonism Beta-lactamase Assay, Phase 2 (AID 2283591).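 Also: compound exposure lasted 16 h at 37 °C; actives lower the ATP signal meaning cytotoxicity.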 Put shortly:
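Cytotoxicity readout: CellTiter-Glo ATP luminescence, 30 min at room temperature, after the beta-lactamase read. Cells were HCT116 exposed 16 h at 37C to compounds pin-transferred at 217-fold dilution from DMSO stocks.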

A short description of assay [2]: TOX21_p53_BLA_p3_viability: Viability Assessment in the Tox21 HCT-116 p53 Agonism Beta-lactamase Assay, Phase 3 (AID 2283593).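 Also: cells exposed to compound for 16 h before reading.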 An outline of the steps: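 Cellular ATP was quantified by CellTiter-Glo luminescence, read after 30 min at room temperature. Beforehand, HCT116 cells (4000/well) received compound 5 h post-seeding, 217-fold diluted from DMSO, then incubated 16 h at 37C.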

The target in assay [3] is Cellular tumor antigen p53 (Homo sapiens) (UniProt P04637). Briefly: TOX21_p53_BLA_p3_ratio: Tox21 HCT-116 p53 Agonism Beta-lactamase Assay, Ratio, Phase 3 (AID 2283596). Put shortly: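 Cells were seeded at 4000/well, rested 5 h at 37C, then dosed with DMSO compound solutions (217-fold dilution) for 16 h. CCF4-AM substrate was loaded for 2 h at room temperature, and the 460/530 nm emission ratio was fitted for gain of signal versus DMSO.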

A short description of assay [4]: TOX21_p53_BLA_p4_viability: Viability Assessment in the Tox21 HCT-116 p53 Agonism Beta-lactamase Assay, Phase 4 (AID 2283597).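 Also: hits lower the luminescence signal meaning cytotoxicity.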 Put shortly:
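Viability is taken as cellular ATP: after 16 h compound exposure of HCT116 cells and a 2 h room-temperature CCF4-AM substrate step, CellTiter-Glo reagent is added and luminescence is measured 30 min later.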

In assay [5] the target is Cellular tumor antigen p53 (Homo sapiens) (UniProt P04637). Briefly: TOX21_p53_BLA_p4_ratio: Tox21 HCT-116 p53 Agonism Beta-lactamase Assay, Ratio, Phase 4 (AID 2283601). Put shortly: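 Signal is the blue/green (460nm/530nm) ratio of cleaved versus uncleaved CCF4-AM substrate, read after 2 h substrate loading. Cells were HCT116 carrying the p53-responsive beta-lactamase reporter, dosed 16 h at 37C, 5% CO2; CellTiter-Glo measured in parallel.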

Assay [6] deals with Thyroperoxidase (TPO), gene 54314. Put plainly: CCTE_Simmons_AUR_rTPO: CCTE's Amplex UltraRed Assay for Thyroperoxidase (TPO) Inhibition, Simmons Lab (AID 2283662).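 As to AC50: potency for loss of signal meaning inhibition of peroxidase activity.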 Put shortly: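 Rat thyroid microsomes (5 ug protein) were incubated with test compound (8 concentrations, 5 nM–87.5 uM final, 0.5% DMSO), 25 uM Amplex UltraRed and 300 uM H2O2 in 200 mM phosphate buffer for 30 min at 37C in the dark; fluorescence read at 544/590 nm.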

Assay [7] in a line: CCTE_Simmons_CellTiterGLO_HEK293T: Viability Assessment in CCTE's Assays for Thyroperoxidase (TPO) Inhibition, Simmons Lab (AID 2283665).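 As to AC50: cells exposed to compound for 24 h before readout; actives reduce ATP signal below DMSO vehicle meaning cytotoxicity.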 Put shortly: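 Luminescent ATP readout (CellTiter-Glo, 20 min at room temperature) after 24 hr exposure of HEK293T cells to 5 nM–87.5 uM final compound; signal loss relative to DMSO vehicle indicated cytotoxicity; dichlone titrated as positive control.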

Assay [8] in a line: CEETOX_H295R_MTT_cell_viability: Viability Assessment in the CeeTox HT-H295R MTT Assay (AID 2283718; active = hit-call score of the fitted dose curve at least 0.9, where 1 is the maximum; inactive = score below 0.9;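 as to AC50: curve fitted both ways so AC50 may mark viability loss or gain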). An outline of the steps: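 MTT reduction (0.5 mg/ml, 4 h at 37 C; absorbance at 570 and 650 nm) gave viability as background-corrected percent change versus controls. H295R cells had 48 h forskolin (10 uM) prestimulation, then 48 h chemical exposure at 0.1% DMSO.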
The target in assay [9] is Luciferin 4-monooxygenase (Photinus pyralis) (UniProt P08659). Put plainly: CCTE_Simmons_QuantiLum_inhib_2: CCTE's Firefly Luciferase Inhibition Assay, Simmons Lab (AID 2283767).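 As to AC50: potency for inhibitors that lower luciferase luminescence relative to DMSO.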 An outline of the steps: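 Cell-free QuantiLum luciferase, 5 ng/well; compounds 5 nM–87.5 uM final, 8 conc, 0.5% DMSO; 30 min, 37C, dark. Detection reagent (150 uM D-luciferin, 147 uM dATP, CoA, DTT, pH 7.8 final) injected per well, kinetic luminescence. Triplicate biological replicates.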

Assay [10] can be described thus: ACEA_AR_agonist_AUC_viability: ACEA Biosciences xCELLigence Real-Time Cell Analysis on Androgen Receptor Agonism for Viability (AID 2283775).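 As to AC50: viability read 80 hours after compound addition.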 An outline of the steps: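 Viability endpoint from xCELLigence impedance in 22Rv1 prostate cells at 80 h. Eight-point series, 100 uM maximum final.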
Assay [11] is described as follows: TOX21_p53_BLA_p5_viability: Viability Assessment in the Tox21 HCT-116 p53 Agonism Beta-lactamase Assay, Phase 5 (AID 2283600). An outline of the steps: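 Viability is taken from cellular ATP content, measured by luciferase luminescence in the same wells after the beta-lactamase ratio read. Cells are seeded at 4000 per well and exposed to DMSO-dissolved compounds, diluted 217-fold, for 16 h.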

Assay [12] concerns the target Cellular tumor antigen p53 (Homo sapiens) (UniProt P04637). Briefly: TOX21_p53_BLA_p5_ratio: Tox21 HCT-116 p53 Agonism Beta-lactamase Assay, Ratio, Phase 5 (AID 2283599). Put shortly:
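Beta-lactamase reporter ratio (blue 460 nm over green 530 nm, 405 nm excitation) after 2 h CCF4-AM loading, in HCT-116 cells exposed 16 h at 37 C to compounds pinned at 217-fold dilution. Increases relative to DMSO baseline scored.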

Structures are written as SMILES. “And” between values parts separate entries of the source, which are not always exact repeats. Identical values can stand only once. Results filed as inconclusive are left out. The source made the active and inactive calls. The calls were made as follows, unless noted: active = hit-call score of the fitted dose curve at least 0.9, where 1 is the maximum; inconclusive = response in the unintended direction; inactive = score below 0.9.

Chain of Luciferin 4-monooxygenase (Photinus pyralis) (P08659 whole entry, looked up): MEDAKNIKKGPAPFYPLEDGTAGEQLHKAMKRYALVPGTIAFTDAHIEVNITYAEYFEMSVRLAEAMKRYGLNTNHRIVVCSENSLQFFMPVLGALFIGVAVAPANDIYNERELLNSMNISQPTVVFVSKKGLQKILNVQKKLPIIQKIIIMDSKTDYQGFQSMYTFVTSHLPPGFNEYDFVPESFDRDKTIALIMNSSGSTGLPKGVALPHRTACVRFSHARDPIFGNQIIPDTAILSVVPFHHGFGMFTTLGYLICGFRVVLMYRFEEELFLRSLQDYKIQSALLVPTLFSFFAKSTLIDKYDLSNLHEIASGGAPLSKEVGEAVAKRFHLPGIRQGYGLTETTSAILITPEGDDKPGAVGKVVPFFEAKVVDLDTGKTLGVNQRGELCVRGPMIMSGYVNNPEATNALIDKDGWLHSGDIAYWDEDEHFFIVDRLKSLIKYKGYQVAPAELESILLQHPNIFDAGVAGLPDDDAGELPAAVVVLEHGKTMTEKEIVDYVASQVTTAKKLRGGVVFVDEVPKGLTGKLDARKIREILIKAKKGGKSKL
Chain of Cellular tumor antigen p53 (Homo sapiens) (P04637 whole entry, looked up): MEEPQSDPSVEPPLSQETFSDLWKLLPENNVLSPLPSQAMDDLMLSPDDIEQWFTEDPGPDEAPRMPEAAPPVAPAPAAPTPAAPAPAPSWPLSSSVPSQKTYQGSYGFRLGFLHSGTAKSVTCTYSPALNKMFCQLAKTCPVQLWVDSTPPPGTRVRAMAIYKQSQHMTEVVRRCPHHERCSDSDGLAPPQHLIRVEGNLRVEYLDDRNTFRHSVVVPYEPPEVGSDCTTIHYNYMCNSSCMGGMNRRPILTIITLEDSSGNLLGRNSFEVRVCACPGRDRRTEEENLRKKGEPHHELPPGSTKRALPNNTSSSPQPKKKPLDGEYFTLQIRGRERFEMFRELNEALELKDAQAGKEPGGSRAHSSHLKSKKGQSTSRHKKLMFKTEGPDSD

For the compound `CCCCCCCCCCCCCOP(=O)(O)O`, the compound was called inactive in [1], in assay [4], in assay [5], in assay [6], in [8] and in [9]. Further, the compound was classed as inactive in assay [10]. The AC50 is 72.2 µM (active) in assay [2], 86.8 µM (active) in assay [3] and 79.1 µM (active) in assay [7].

For the compound `CCc1ccc2c(c1)C(=O)c1ccccc1C2=O`, the compound was classed as inactive in [1], in assay [2] and in assay [11].

For the compound `O=C(Nc1cccc(C(F)(F)F)c1)c1cc(Br)cc(Br)c1O`, the AC50 was 747 nM (active) and 1.12 µM (active) in assay [1]; 429 nM (active) and 1.04 µM (active) in assay [2]; 306 nM (active) and 746 nM (active) in assay [3]; 1.82 µM (active) and 1.7 µM (active) in [4]; 1.07 µM (active) and 7.71 µM (active) in assay [12]; 3.52 µM (active) and 8.65 µM (active) in assay [5]. Also, the compound was called inactive in assay [11].

Take `CC1=NC(C)OC1C` (stereo not given): the compound was classed as inactive in assay [1], in assay [2], in [12], in [11] and in assay [5].

With `CC1=CC[C@H](C(C)C)C=C1`, the outcome in assay [1], in [2] and in assay [11] was inactive.

Consider `CC(=O)c1ccc2c(c1)CCCC2`, for which the compound was classed as inactive in [1], in assay [2], in [3] and in assay [5].

As to `[Cl][Nd]([Cl])[Cl]`, the outcome in assay [1], in assay [2] and in assay [12] was inactive.

Regarding `Cc1ccc(N/N=c2\c(=O)cc/c(=N/Nc3ccc(S(=O)(=O)O)cc3)c2=O)c(C)c1`, the call in assay [1], in assay [2], in assay [4], in assay [12], in assay [11] and in assay [5] was inactive. In addition, the AC50 in assay [6] was 28.9 µM (active); in assay [7] it was 76.6 µM (active); in assay [9], 53.8 µM (active).

`CCOC(=O)CC(C(C)=O)C(C)=O`: the call in [1], in [2], in assay [3] and in assay [12] was inactive.

On to `CC(C)=CCCC(C)C=O` (stereo not given), for which the call in [1], in assay [2], in assay [12], in [11] and in [5] was inactive.

As to `C=CC(=O)OCCOC(=O)C=C`, the outcome in assay [1], in assay [2], in [3], in assay [12], in assay [11] and in assay [5] was inactive.

`CCCCCC/C=C\CCCCCCCC(=O)O`: the compound was classed as inactive in assay [1], in [3], in assay [11] and in assay [5]. In addition, the AC50 in [2] was 76.5 µM (active).

`N[C@H]1C(O)O[C@H](CO)[C@H](O)[C@@H]1O` (stereo not given in full): the result in assay [1], in [2], in assay [3], in [4], in assay [12] and in assay [11] was inactive. The result in [5] was inactive.

For `CCCNC(=O)NS(=O)(=O)c1ccc(Cl)cc1`, the outcome in assay [1], in assay [2], in [3], in assay [12], in [11] and in assay [5] was inactive.

Consider `CN(C)c1ccc(C(=N)c2ccc(N(C)C)cc2)cc1`, for which the call in [1], in assay [2], in assay [11], in assay [7] and in [9] was inactive. The AC50 in assay [3] is 13.2 µM (active) and 6.84 µM (active); in assay [12], 2.63 µM (active) and 2.56 µM (active); in [5] it was 936 nM (active) and 1.49 µM (active); in [6], 31.6 µM (active); in assay [8], 0.0018 µM (active); in assay [10], 3.18 µM (active).

Turning to `C=CCOc1c(Br)cc(Br)cc1Br`, the call in assay [1], in assay [2], in [3], in [12], in [11] and in assay [5] was inactive.

As to `CC(C)=CCC/C(C)=C\C#N`, the outcome in assay [1], in assay [2], in assay [3], in assay [12], in assay [11] and in assay [5] was inactive.

Take `COC(=O)/C=C\C(=O)O`: the call in [1], in assay [2], in assay [12], in assay [11] and in assay [5] was inactive.

In the case of `CCCCCCCCC(=O)OCC`, the result in assay [1], in assay [3], in assay [4], in assay [12] and in assay [11] was inactive.
